Active and inactive are the calls of the source. How the source made its calls: active means hit-call score of the fitted dose curve at least 0.9, where 1 is the maximum; inactive means score below 0.9.

This note sets out measurements from PubChem BioAssay (EPA / NIEHS).

This assay in a line: ATG_GLI_CIS: Attagene CIS-FACTORIAL HepG2 Assay for human Zinc Finger Protein GLI1 (AID 2282945). The note with it: HepG2, Attagene cis-factorial reporter mRNA, GLI element; actives raise or lower the signal. The method, boiled down:
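Transiently transfected HepG2 cells report endogenous transcription factor activity via cis-element-driven reporter units. After 24 h compound exposure, reporter mRNA was measured by RT-PCR with capillary electrophoresis; bidirectional fitting against DMSO baseline.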
With `CCOS(=O)(=O)OCC`, the molecule was classed as inactive. As for `ClC(Cl)(Cl)c1ccccc1`, the result was inactive. As to `CC(C)(C)N(NC(=O)c1ccc(Cl)cc1)C(=O)c1ccccc1`, the molecule was classed as inactive. With `CCN(CC)c1ccccc1`, the result was inactive.

Take `CCCCN(CCCC)SN(C)C(=O)Oc1cccc2c1OC(C)(C)C2`: the call was inactive. On the same count and under the same terms, the result for `CCOP(=S)(OCC)SCSCC` reads “inactive”; that for `CCCCCCCc1ccc(O)cc1`, “inactive”. On the same count and under the same terms, the same measure for `O=C(O)C=CC(F)(C(F)(F)F)C(F)(F)F`: “inactive”; for `CC(Cc1ccc(OCC(=O)O)cc1)NCC(O)c1csc(C(F)(F)F)n1` (centres undefined): “inactive”. On the same count and under the same terms, the same measure for `CCC(C)(C)c1ccc(O)cc1`: “inactive”; for `O=S(=O)(F)C(F)(F)C(F)(F)C(F)(F)C(F)(F)C(F)(F)C(F)(F)C(F)(F)C(F)(F)F`: “inactive”; for `N#Cc1c(-c2ccc(Cl)cc2)[nH]c(C(F)(F)F)c1Br`: “inactive”. For orientation: AC50 means the concentration at which the activity in the assay is half-maximal. As to `O=P(Oc1ccccc1)(Oc1ccccc1)Oc1ccccc1`, the AC50 was 53.3 µM (active). Take `O=[N+]([O-])c1ccc(Cl)c(Cl)c1`: the molecule was classed as inactive. `C/C(=N\NC(=O)Nc1cc(F)cc(F)c1)c1ncccc1C(=O)O`: the molecule was classed as inactive. As for `Nc1ccc(Cl)cc1`, the result was inactive. `CC(O)C#N` (centres undefined): the molecule was called inactive.

As for `C=C(C)C(=O)OCC1CO1` (centres undefined), the result was inactive. `CCCCN(CC)C(=O)SCCC`: the outcome was inactive. Turning to `CCCCN(CCCC)N=O`, the molecule was called inactive.

Take `ClC(Cl)c1ccccc1`: the outcome was inactive. Still for that read-out and setting: the same measure for `c1ccc2c(c1)sc1ccccc12`: “inactive”. On the same count and under the same terms, the same measure for `Cc1ccc([N+](=O)[O-])cc1C`: “inactive”. The same measure, in the same setting: the result for `CCC1(c2ccccc2)C(=O)N=C(O)NC1=O` (centres undefined) reads “inactive”; that for `OCC(F)(F)OC(F)(F)C(F)(F)OC(F)(F)CO`, “inactive”; that for `CCOP(=S)(Oc1ccc([N+](=O)[O-])cc1)c1ccccc1` (centres undefined), “inactive”. Consider `CCOP(=S)(OCC)SCn1nnc2ccccc2c1=O`, for which the molecule was called inactive.

For the molecule `CC(C)(C)OOC(C)(C)C`, the molecule was called inactive. Same read-out and setting: the same measure for `Nc1ccc(Sc2ccc(N)cc2)cc1`: “inactive”. With `CN(C)C(=O)Cl`, the outcome was inactive. Same read-out and setting: the result for `CCCCc1ccc(O)cc1` reads “inactive”; that for `c1ccc(OP(Oc2ccccc2)Oc2ccccc2)cc1`, “inactive”. The same measure, in the same setting: the result for `CC(Cl)(Cl)C(=O)O` reads “inactive”; that for `OCC(F)(F)OC(F)(F)C(F)(F)OC(F)(F)C(F)(F)OC(F)(F)CO`, “inactive”; that for `O=C(O)C1C(C(=O)O)C2(Cl)C(Cl)=C(Cl)C1(Cl)C2(Cl)Cl` (centres undefined), “inactive”. As to `O=P1(N(CCCl)CCCl)NCCCO1` (centres undefined), the molecule was called inactive.

`O=C(O)C(F)(OC(F)(F)C(F)(F)C(F)(F)F)C(F)(F)F` (centres undefined): the result was inactive.

With `CCCCc1ccccc1`, the result was inactive. Take `N#Cc1cc([N+](=O)[O-])ccc1N`: the molecule was classed as inactive.
